DT40 TDP1 CPT: DT40-hTDP1 cell growth loss with CPT; chicken DT40 Tdp1-/-;hTDP1 cells + 20 nM CPT, ATP luminescence, 48 h; Potency, µM (titrated, usually from 46.2 µM), actives largely listed as inhibitors; 420,000 compounds, 12% hits; AID 686979; further: nearly all actives have a fitted effect of over 55% in size
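Chicken DT40 Tdp1-/- cells stably complemented with human TDP1 were seeded at 400 cells/well in medium containing 20 nM camptothecin, exposed to pin-transferred compounds, and grown at 37 °C for at least 48 hr. Viability was read as ATP luminescence.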
HT1080 IDH1KD tx: toxicity to HT-1080 IDH1 knockdown cells (counter line); 360,000 compounds, 2% hits; HT-1080 IDH1 knockdown viability, ATP luminescence, 48 h; AID 686971; Potency, µM (highest dose often 46.1 µM), most hits filed as cytotoxic
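After a 2 h attachment period, IDH1KD HT-1080 cells took pin-transferred compound for 48 h at 37 °C; ATP-based luminescence after 10 min room-temperature reagent incubation reported viability.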
HT1080NT lethal: kills 2HG-producing HT-1080-NT fibrosarcoma cells | HT-1080-NT fibrosarcoma viability, CellTiter-Glo ATP luminescence, 48 h | Potency, µM (series often up to 46.1 µM), actives largely listed as cytotoxic | 360,000 compounds, 1.6% hits;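 further: NT is the 2HG producing partner of a matched IDH1 knockdown line; nearly all actives have a fitted effect of over 55% in size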
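Luminescent CellTiter-Glo readout after 48 hours of compound exposure at 37 degrees C defined viability of HT-1080-NT cells. Activity was normalized to DMSO wells and cell-free media wells; concentration-response curves were fitted and assigned curve classes.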
TDP1 cell noCPT: qHTS for Inhibitors of human tyrosyl-DNA phosphodiesterase 1 (TDP1): qHTS in cells in absence of CPT; DT40 Tdp1-/- hTDP1 cells, no CPT, ATP luminescence, 48 h; Potency, µM (highest dose often 46.2 µM), actives largely listed as inhibitors; 420,000 compounds, 15% hits; further: nearly all actives have a fitted effect of over 55% in size
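Stably hTDP1-transfected Tdp1-null chicken DT40 cells were treated with library compounds minus camptothecin and grown for at least 48 hr at 37 °C, after which cellular ATP was quantified by luminescence.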
IL-1B inflam inh: blocks inflammasome-driven IL-1 beta release | THP-1 LPS/ATP IL-1B secretion, AlphaLISA, 16 h; stronger effect = lower value | activity change, % at 57.5 µM | 360,000 compounds, 4.7% hits; in the data active means activity change below about -50%; inconclusive means mostly about -30% to -49%
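Secreted IL-1B measured by AlphaLISA bead assay after 16 h compound exposure of THP-1 cells; compounds (final up to 57.5 uM) added 1 h before LPS (250 ng/mL) and ATP (1.25 mM) stimulation; lower signal means less secretion.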
Of the large screens only hits and unclear results are named; the others gave an inactive call; ! = a repeat was not active. In the library only some 19% were active in any assay of this set; here they are far more common. Unless noted, the call rests on the fitted dose curve; in most records, active means well fitted curve in the direction sought with a large enough effect; inconclusive means small, poorly fitted or top-dose-only effect, or another doubt; inactive means no such curve, though single readings can be large; an effect the other way counts as inactive or inconclusive.

CCCn1c(SCC(=O)c2[nH]c(C)c(C(C)=O)c2C)n[nH]c1=O	none
COc1cccc(NS(=O)(=O)c2ccc3[nH]cc(C(=O)N(C)Cc4ccco4)c(=O)c3c2)c1	DT40 TDP1 CPT 23µM!, HT1080 IDH1KD tx inconclusive, TDP1 cell noCPT 23µM!
O=[N+]([O-])c1cccc(-n2nnnc2CNCc2ccccc2)c1	IL-1B inflam inh inconclusive
CC12CCC(=O)C=C1CCC1C2CCC2(C)C(c3csc(N)n3)CCC12 (stereo not drawn)	DT40 TDP1 CPT 5.8µM, HT1080 IDH1KD tx inconclusive, HT1080NT lethal inconclusive, TDP1 cell noCPT 5.8µM, IL-1B inflam inh -82
COc1cccc(-c2nc3c(c(C)nn3-c3ccccc3)c3cc(OC)c(OC)cc23)c1	none (no result: HT1080 IDH1KD tx, HT1080NT lethal, IL-1B inflam inh)
O=C(CSc1ncn[nH]1)NCc1ccccc1Cl	none
CCOc1ccc(N(CC(=O)Nc2ccccc2C(=O)NC(C)CC)S(C)(=O)=O)cc1 (stereo not drawn)	TDP1 cell noCPT inconclusive
CCCN(CCC)S(=O)(=O)c1cc(Br)cc2c1N(C(=O)CC)CC2	DT40 TDP1 CPT 9.2µM, TDP1 cell noCPT 10µM
COc1cccc(NC(=O)/C=C/c2ccc(S(=O)(=O)N3CCOCC3)cc2)c1	DT40 TDP1 CPT 18µM, TDP1 cell noCPT inconclusive
N=c1c2c(-c3ccccc3)c(-c3ccccc3)n(Cc3ccccc3)c2ncn1CCO	HT1080 IDH1KD tx inconclusive, IL-1B inflam inh -107
CCCOc1ccccc1NC(=O)/C=C/c1ccc(OC)c(S(=O)(=O)N2CCOCC2)c1	DT40 TDP1 CPT inconclusive, TDP1 cell noCPT 16µM
CCC(=O)Oc1ccc2ccccc2c1CNC(=O)c1ccccc1	DT40 TDP1 CPT inconclusive, TDP1 cell noCPT inconclusive
O=C(N/N=C/c1cc2c(cc1Br)OCO2)c1cccnc1	TDP1 cell noCPT inconclusive, IL-1B inflam inh inconclusive
CC(=O)c1cc(NC(=O)c2ccc(C)cc2)c(=O)oc1/C=C/N(C)C	none
Cc1ccc(/C=C/c2nc3ccccc3[nH]2)o1	DT40 TDP1 CPT 23µM, HT1080 IDH1KD tx inconclusive, HT1080NT lethal inconclusive, TDP1 cell noCPT 16µM, IL-1B inflam inh -73
Cn1cncc1C#Cc1c(C=O)[nH]c2ccccc12	DT40 TDP1 CPT 5.8µM, HT1080 IDH1KD tx inconclusive, TDP1 cell noCPT 10µM
Cc1c(C=O)c2ccccc2n1CC(=O)NCc1ccc2c(c1)OCO2	none
CC(C)C[C@H](NC(=O)c1nc[nH]c1C(=O)NCc1ccc(CNC(=O)OC(C)(C)C)cc1)C(=O)OC(C)(C)C	DT40 TDP1 CPT 25.9µM, HT1080 IDH1KD tx inconclusive, TDP1 cell noCPT 16.4µM
O=C(c1ccncc1)N1CCC2(CC1)CN(Cc1cc(C(F)(F)F)cc(C(F)(F)F)c1)C2	DT40 TDP1 CPT inconclusive (no result: HT1080 IDH1KD tx, HT1080NT lethal, IL-1B inflam inh)
O=c1c2cc([N+](=O)[O-])ccc2sn1-c1ccccc1	DT40 TDP1 CPT 4.6µM, TDP1 cell noCPT 2.9µM
O=C(Nc1ccccn1)c1ccc(C(=O)Nc2ccccn2)cc1	none
COc1cccc(/C=N/n2c(SC)nnc2-c2ccccc2)c1OC	DT40 TDP1 CPT inconclusive, TDP1 cell noCPT inconclusive
COc1ccc(CC2(CO)CCN(Cc3cccc4nccnc34)CC2)cc1	none
O=C(NCC(=O)N1CCC(Cc2ccccc2)CC1)c1ccccc1F	DT40 TDP1 CPT inconclusive, TDP1 cell noCPT 20.6µM, IL-1B inflam inh inconclusive
Cc1ccc(OC(C)C(=O)Nc2ccncc2)cc1 (stereo not drawn)	DT40 TDP1 CPT inconclusive, HT1080 IDH1KD tx inconclusive, TDP1 cell noCPT 13µM
CCN1CCOC(CC(=O)Nc2ccc([N+](=O)[O-])cc2)C1=O (stereo not drawn)	DT40 TDP1 CPT 15µM, TDP1 cell noCPT inconclusive
